Measured values published in PubChem BioAssay (NCI).
Compounds without any hit were thinned out: in the full panel of roughly 83,000, 20% have a hit.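 Assay: single dose, 48 h. Readout: percent growth (0 = no net growth; negative = cell death). Active: <10.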 Values without a mark were called inactive. Calls of active or inactive are those of the source.

Test system: NCI-H460 lung
Assay: NCI-60 one-dose screen, 48 h (100 = growth as untreated, 0 = no growth, -100 = all killed)
Settings: 10 µM unless noted

SMILES | growth
C[C@]12CC[C@@H]3c4cc(O)c(O)cc4CC[C@H]3[C@@H]1CC[C@@H]2O | 29.5%
CCCOC(=O)C1(O)CCCC1 | 108%
COC1=CC(c2ccc[nH]2)=N/C1=C\c1[nH]c(C)c(C(=O)CCCCC(=O)NCc2ccccc2)c1C | 1.07% (active)
O=C(NNC(=S)Nc1ccccc1)c1ccccn1 | 21.2%
COc1cc(NC(=O)CCl)ccc(=O)c1 | 77.4%
COc1ccc(S(=O)(=O)N2CCN(c3cc4c(cc3F)c(=O)c(C(=O)O)cn4C3CC3)CC2)c(OC)c1 | 99%
COc1ccc(Cn2cc(COc3cc(/C=C/C(=O)c4cc(OC)c(OC)c(OC)c4)ccc3OC)nn2)cc1 | 96.4%
COc1cc(C(=O)OCCCCCCCCCCC[P+](c2ccccc2)(c2ccccc2)c2ccccc2)ccc1O | -10.6% (active)
CC(C(=O)n1cc(-c2ccccc2)c(-c2ccccc2)c1)c1ccccc1 (stereo not given) | 104%
C=CCOc1cccc(/C=C/C(=O)c2sc(Nc3cccnc3)nc2C)c1 | 81.2%
O=C(CCCn1c(=O)c2sc3ccccc3c2n2nnc(-c3ccccc3)c12)NCCc1cnc[nH]1 | -44.1% (active)
CCC1CCc2nc3sc(C(=O)Nc4cccc(C)c4)c(N)c3cc2C1 (stereo not given) | 88.1%
Cc1cccc(NC(=O)c2sc3nc4c(cc3c2N)CCCC4)c1 | 27.6%
COc1ccc(-c2cn[nH]c2-c2cc(OC)c3c(c2)OCCO3)cc1 | 4.65% (active)
CC(C)C[C@H](NC(=O)Cn1ccc(NCc2ccccc2)cc1=O)B(O)O | 60.5%
